The test system of one assay is CRL-7250. Briefly: Cytotoxic Profiling of Annotated Libraries Using Quantitative High-Throughput Screening (AID 1296008). Further: potency means the concentration at half of the fitted maximal effect. On max response: on the % scale 0 is the no-effect control and ±100 the full control effect. Conditions: Five cell lines viability, CellTiter-Glo ATP luminescence, 48-72 h; max response: stronger effect = lower value. The gist of the method: (§1)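 Compounds were pin-transferred onto cells and incubated 48 or 72 hr at 37 degree Celsius, 95% humidity. CellTiter-Glo was added, plates sat 10 min at room temperature, then ATP-coupled luminescence was imaged as the viability read-out.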
(ATP-based viability assays read luminescence as a measure of living cells.)

The test system of assay [1] is HaCat. The description is as above. Conditions: Five cell lines viability, CellTiter-Glo ATP luminescence, 48-72 h; max response: stronger effect = lower value. The gist of the method: as §1
In another assay the test system is KB-3-1. The assay is described as above. Conditions: Five cell lines viability, CellTiter-Glo ATP luminescence, 48-72 h; max response: stronger effect = lower value. The method, boiled down: as §1
Another assay relates to NIH3T3. The description is as above. The conditions noted are these: Five cell lines viability, CellTiter-Glo ATP luminescence, 48-72 h; max response: stronger effect = lower value. The gist of the method:
as §1

For assay [2], the system named is HACAT. The experiment in a line: qHTS assay to identify novel small-molecules to repurpose for Merkel cell carcinoma treatment (AID 1296009). The conditions noted are these: MCC and control cell lines, CellTiter-Glo viability, 72 h; at 44.8 µM (top of the series) unless noted. The method, boiled down: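 Luminescence from CellTiter-Glo, read 10 min after addition at room temperature, reported viability following a 72 hr, 37 degree celsius treatment with NPC or MIPE compounds in titration; values normalized to plate controls.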
In general terms: In qHTS, concentration-response curves come from the screen itself.

The next assay has as its system HEK293. Briefly: Cytotoxic Profiling of Annotated Libraries Using Quantitative High-Throughput Screening (AID 1296008). Further: potency means the concentration at half of the fitted maximal effect. On max response: on the % scale 0 is the no-effect control and ±100 the full control effect. Conditions: Five cell lines viability, CellTiter-Glo ATP luminescence, 48-72 h; max response: stronger effect = lower value. The gist of the method:
as §1

From PubChem BioAssay (NCATS) come the findings set out here.

The structures appear in SMILES notation. Values joined by “and” are separate entries in the source; they are usually repeats but may differ in a detail not shown here. Identical values can stand only once. Records with an inconclusive call do not appear. Unmarked numbers belong to inactive results. Active and inactive are the calls of the source. The call rests on the fitted dose curve; in most records, active means well fitted inhibition curve with a large enough effect; inconclusive means small, poorly fitted or top-dose-only effect; inactive means flat fitted curve, though single readings scatter.
Further: nearly all actives have a fitted effect of over 60% in size.

Take `C=CCNc1c(O)cc2c(O)c1C[C@@H](C)C[C@H](OC)[C@@H](O)[C@@H](C)C=C(C)[C@H](OC(N)=O)[C@@H](OC)C=CC=C(C)C(=O)N2`: the Potency is 0.0372 µM (active) in the assay with CRL-7250, 0.372 µM (active) in the assay with HaCat [1], 0.0935 µM (active) in the assay with KB-3-1 and 0.59 µM (active) in the assay with NIH3T3.
The like results for `O=C(Nc1cccc(Nc2ncc(Br)c(NCCc3cnc[nH]3)n2)c1)N1CCCC1` were, in that order, 4.18 µM (active), 9.35 µM (active), 1.32 µM (active) and 4.69 µM (active).
As for `O=C(C=CC=Cc1ccc2c(c1)OCO2)N1CCCCC1`, the max response with CRL-7250 was -3.96%; in the assay with HaCat [1] it was -2.24%; in the assay with KB-3-1, -6.15%. In addition, in the assay on NIH3T3, the outcome was inactive.
On to `OCCN1C[C@H](O)[C@@H](O)[C@H](O)[C@@H]1CO`, for which the max response with CRL-7250 is -0.792%; in the assay on NIH3T3 it was -2.06%. Besides, the compound was classed as inactive in the assay on HaCat [1], in the assay with KB-3-1 and in the assay with HACAT [2].
Consider `CC(C)OC(=O)[C@H](C)N[P@](=O)(OC[C@H]1O[C@@H](n2ccc(=O)[nH]c2=O)[C@](C)(F)[C@H]1O)Oc1ccccc1`, for which the max response in the assay with CRL-7250 was -5.93%; in the assay with HaCat [1] it was -9.66%; in the assay on KB-3-1 it was 1.17%; in the assay with NIH3T3, -9.86%.
Turning to `CC(N[C@H]1CCCC[C@H]1NC(=O)c1ccc(Cl)cc1)c1cccc2ccccc12` (stereo partly specified), the max response was 2.81% in the assay on CRL-7250, 1.61% with KB-3-1 and -12.9% in the assay with NIH3T3. Also, the result in the assay with HaCat [1] and with HACAT [2] was inactive.
On to `CS(=O)(=O)N1CCc2c(-c3cnc(N)nc3)nc(N3CCOCC3)nc21`, for which the Potency is 0.935 µM (active) in the assay on CRL-7250; 1.16 µM (active) in the assay with HaCat [1]; 4.61 µM (active) with KB-3-1; 743 nM (active) and 1.84 µM (active) in the assay on NIH3T3.
Turning to `C=CC(=O)Nc1ccc2ncnc(Nc3ccc(OCc4cccc(F)c4)c(Cl)c3)c2c1`, the Potency in the assay on CRL-7250 was 14.6 µM (active); with HaCat [1] it was 1.87 µM (active) and 580 nM (active); in the assay with KB-3-1 it was 9.35 µM (active).
Regarding `Cn1cc(C[C@@H](N)C(=O)O)c2ccccc21`, in the assay with CRL-7250, the Potency was 5.75 µM (active). The result in the assay with HaCat [1] was inactive. Further, the max response in the assay with KB-3-1 was 4.82%; with NIH3T3, -2.88%. Also, the outcome with HACAT [2] is “inactive [at 17.4 µM]”.
Regarding `C[C@](Cc1c[nH]c2ccccc12)(NC(=O)OC1C2CC3CC(C2)CC1C3)C(=O)NC[C@H](NC(=O)CCC(=O)O)c1ccccc1` (stereo partly specified), the outcome in the assay with CRL-7250, in the assay on HaCat [1] and in the assay on HACAT [2] was inactive. The max response in the assay on KB-3-1 is -2.86%; in the assay with NIH3T3, -5.4%.
For the compound `NS(=O)(=O)OC[C@@H]1C[C@@H](n2ccc3c(N[C@H]4CCc5ccccc54)ncnc32)C[C@H]1O`, the Potency in the assay on CRL-7250 is 2.64 µM (active); in the assay with HEK293, 0.526 µM (active). Further, the max response in the assay on NIH3T3 was -27.1%.
On to `COc1cc(OC)cc(-c2ccc3ncc4ccc(=O)n(-c5ccc(N6CCNCC6)c(C(F)(F)F)c5)c4c3c2)c1`, for which the Potency in the assay with CRL-7250 was 10.5 µM (active); with HEK293, 3.72 µM (active); with NIH3T3, 14.8 µM (active).
In the case of `FC(F)(F)c1ccc(Nc2nc3ccc(Oc4ccnc(-c5ncc(C(F)(F)F)[nH]5)c4)cc3[nH]2)cc1`, the Potency in the assay with CRL-7250 was 13.2 µM (active) and 14.6 µM (active). Further, in the assay with HaCat [1], the max response is -7.61% and -42.8%.
On to `N[C@H]1CN(c2c(F)cc3c(=O)c(C(=O)O)cn(C4C[C@@H]4F)c3c2Cl)CC12CC2` (stereo partly specified), for which the figures for the max response with CRL-7250, in the assay on HEK293 and with KB-3-1 were -23.8%, -9.37% and -14.1%, respectively. In the assay on NIH3T3, the outcome was inactive.
For the compound `O=C(Nc1nnc(-c2ccco2)o1)c1cc(-c2ccccc2)nc2ccccc12`, the Potency with CRL-7250 is 16.6 µM (active). Moreover, the max response in the assay with HaCat [1] is -46%.
Regarding `C=C[C@@H]1CN2CCC1C[C@H]2[C@H](O)c1ccnc2ccc(OC)cc12` (stereo partly specified), the max response was 3.01% in the assay with CRL-7250, -13.1% in the assay on HaCat [1], -2.72% with KB-3-1 and 3.02% in the assay on NIH3T3.
`Cc1ccccc1C(=O)Nc1ccc(C(=O)N2CCCC(O)c3cc(Cl)ccc32)c(C)c1` (stereo unspecified): the results for the max response with CRL-7250, with HaCat [1] and with NIH3T3 were -23.5%, 1.52% and -21%, respectively. Besides, in the assay with KB-3-1, the compound was classed as inactive.
For `C=C1C(=CC=C2CCC[C@]3(C)[C@@H]([C@H](C)CCCC(C)(C)O)CC[C@@H]23)C[C@@H](O)C[C@@H]1O`, the max response with CRL-7250 is -5.17%; in the assay on KB-3-1, -11.2%. Besides, the outcome with HaCat [1] and in the assay with HACAT [2] was inactive. Besides, the Potency in the assay on NIH3T3 was 0.0033 µM (active).
In the case of `OCc1ccccc1O[C@@H]1O[C@H](CO)[C@H](O)[C@H](O)[C@H]1O`, the max response in the assay on CRL-7250 is -20.8%; in the assay on HaCat [1], -10.2%. The result in the assay with KB-3-1 and with NIH3T3 was inactive.
In the case of `CC(=O)SCC(Cc1ccccc1)C(=O)NCC(=O)OCc1ccccc1` (stereo unspecified), the results for the max response in the assay with CRL-7250, in the assay with KB-3-1 and in the assay with NIH3T3 were -7.71%, 3.33% and -4.22%, respectively. The call in the assay with HaCat [1] and in the assay with HACAT [2] was inactive.
For `C[C@@H]1CC[C@@]2(OC1)OC1CC3C4CC=C5CC(O)CCC5(C)C4CCC3(C)C1[C@@H]2C` (stereo partly specified), the max response in the assay on CRL-7250 is -6.42%; in the assay on KB-3-1 it was -6.71%; in the assay on NIH3T3, -12.1%. Besides, the Potency with HEK293 is 10.5 µM (active).
Consider `C#Cc1cccc(Nc2ncnc3cc(OCCOC)c(OCCO)cc23)c1`, for which the Potency in the assay on CRL-7250 is 14.8 µM (active); with HEK293, 16.6 µM (active); in the assay with NIH3T3 it was 20.9 µM (active).
